Reference: PubChem BioAssay (NCI)
The panel holds about 83,000 compounds, 20% with a hit somewhere; the sample as a whole holds those more often.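 Results are percent growth after 48 hours of single-concentration exposure. 100 means growth as in untreated cells, lower positive values show inhibition; negative values down to -100 show cell death.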 Values without a mark were called inactive. The source made the active and inactive calls. The calls were made as follows: active = growth percent below 10; inactive = the rest.

How the values were obtained:
Assay in all cases: NCI-60 one-dose screen, 48 h (100 = growth as untreated, 0 = no growth, -100 = all killed)
Conditions in all cases: 10 µM unless noted
NCI-H23 lung = system: NCI-H23 lung
NCI-H226 lung = system: NCI-H226 lung
NCI-H322M lung = system: NCI-H322M lung
HOP-62 NSCLC = system: HOP-62 NSCLC
NCI-H460 lung = system: NCI-H460 lung
HOP-92 NSCLC = system: HOP-92 NSCLC
NCI-H522 lung = system: NCI-H522 lung
A549/ATCC NSCLC = system: A549/ATCC NSCLC
786-0 renal = system: 786-0 renal
COLO 205 colon = system: COLO 205 colon

Row | Compound | growth (NCI-H23 lung) | growth (NCI-H226 lung) | growth (NCI-H322M lung) | growth (HOP-62 NSCLC) | growth (NCI-H460 lung) | growth (HOP-92 NSCLC) | growth (NCI-H522 lung) | growth (A549/ATCC NSCLC) | growth (786-0 renal) | growth (COLO 205 colon)
1 | CC(C)(C)CC(C)(C)n1nnnc1C(NC12CC3CC(CC(C3)C1)C2)c1ccccc1 (stereo not given) | 90.8% | 84.2% | 105% | 101% | 94.5% | 87% | 74% | 80.7% | 86.3% | 122%
2 | COc1cc2cc(Oc3cccc(NC(=O)Nc4cc(C(F)(F)F)cc(C(F)(F)F)c4)c3)c(C)nc2cc1OC | 2.28% (active) | -10.2% (active) | 14.9% | -54.1% (active) | 7% (active) | -25.4% (active) | -33.4% (active) | 5.93% (active) | -16.6% (active) | -81.2% (active)
3 | CC(C)(C)c1ccc(NS(=O)(=O)c2ccc3nc(NC(=O)c4cnccn4)[nH]c3c2)cc1 | 52% | 44.3% | 41.9% | 53.4% | 6.16% (active) | 36.7% | 20.4% | 38.8% | 30% | 21.7%
4 | O=C(/C=C/c1ccc(Cl)cc1)c1ccc(NC(=O)N2CCN(c3cc4c(cc3F)c(=O)c(C(=O)O)cn4C3CC3)CC2)cc1 | 87.4% | 89.4% | 103% | 106% | 87.8% | 92.9% | 66.9% | 95.8% | 86.5% | 115%
5 | Cc1ccc(-n2cc(-c3ccccc3)c3c2N=NN2CCN=C32)cc1 | 93.1% | 82.3% | 97.4% | 97.4% | 104% | 102% | 90.2% | 105% | 99.3% | 120%
6 | Cc1cccc(NC(=O)Nc2ccc(-c3ccc4c(c3)NC(=O)/C4=C\c3ccc[nH]3)cc2)c1 | 61.6% | 85.5% | 89.8% | 89.8% | 26.3% | 127% | 85.3% | 83.6% | 103% | 96.3%
7 | O=C1c2ccccc2C(=O)c2c([N+](=O)[O-])ccc(Cl)c21 | 89.3% | 102% | 99.7% | 111% | 101% | 76.5% | 59.2% | 93.7% | 96.6% | 116%
8 | O=C(Nc1ccc(-c2ccc3c(c2)NC(=O)/C3=C\c2ccc[nH]2)cc1)NC1CC1 | 55.1% | 101% | 80.2% | 113% | 59.8% | 125% | 89.6% | 102% | 110% | 115%
9 | COc1cc(C(=O)Nc2cc3c(cc2Oc2cc(C)cc(C)c2)C(=O)N(C)[C@@H](CC(=O)N(C)O)C(=O)N3)c(Br)c(OC)c1OC | -20.4% (active) | -17.2% (active) | -32.5% (active) | -15.7% (active) | -14.7% (active) | -16.4% (active) | -43.1% (active) | -4.48% (active) | -38.5% (active) | -17.9% (active)
10 | CCN(CC)CCCC(C)Nc1cc(O)cc2cccnc12 (stereo not given) | 98.8% | 112% | 110% | 104% | 108% | 89.4% | 125% | 96.2% | 118% | 74.5%
11 | CN1C(N2CCN(S(=O)(=O)c3ccccc3)CC2)=NS(=O)(=O)c2ccccc21 | 98.2% | 112% | 82.6% | 89% | 103% | 86.8% | 80.2% | 69.7% | 99.5% | 109%
12 | Cc1cc2nc3c4cc(C=O)ccc4n(CCN(C)C)c3nc2cc1C | 17.4% | -3.6% (active) | 21% | 7.67% (active) | 0.703% (active) | 27% | -9.47% (active) | 6.3% (active) | 27.5% | -15.9% (active)
13 | CC(C)(C)c1cc(/C=N/NC(=O)c2ccccc2NC(=O)c2cccs2)c(O)c(C(C)(C)C)c1 | 48.6% | 55.1% | 39.1% | 20.7% | -11% (active) | 75.4% | 27.8% | 12.8% | 18.4% | 4.49% (active)
14 | CCCCNC(=O)Oc1ccc(/C(=C(\C)c2ccccc2)c2ccc(OCCN3CCCCC3)cc2)cc1 | 67.9% | 86.8% | 75.3% | 77.9% | 40.5% | 68.1% | 73.1% | 57.8% | 27.1% | 14.3%
15 | Cc1ccc(C(=O)/C(=C\c2ccc([N+](=O)[O-])cc2)S(=O)Cc2ccc(F)cc2)cc1 (stereo not given) | 31.6% | 41.5% | 72.6% | 21.5% | 15% | 27.2% | -12% (active) | 73.2% | -66.1% (active) | 2.86% (active)
16 | Cn1c(-c2c(N)n(CCCN3CCOCC3)c3nc(C#N)c(C#N)nc23)nc2ccccc21 | 93.2% | 89.7% | 78.1% | 76.4% | 106% | -6.11% (active) | 77.4% | 86.8% | 23.3% | 70%
17 | COC(=O)c1ccc2c(c1)[n+](=O)c(C(C)=O)c(C(F)(F)F)n2[O-] | -62.2% (active) | -17.1% (active) | 66.2% | -9.08% (active) | -88.8% (active) | -57% (active) | -80.7% (active) | 28.6% | -40.5% (active) | -100% (active)
18 | COc1cc(/C=C\C(=O)O)ccc1OCc1ccccc1 | 100% | 80.2% | 117% | 99% | 105% | 86.1% | 83.6% | 82.3% | 109% | 108%
19 | Cc1ccc(C(=O)/C(=C\c2ccc([N+](=O)[O-])cc2)S(=O)Cc2ccc(Cl)cc2)cc1 (stereo not given) | 41% | 66.4% | 80.3% | 46.7% | 30% | 64.8% | -5.71% (active) | 84.1% | -52.4% (active) | 20.7%
20 | CC[C@]12C=CCN3CC[C@@]4(c5cc(NC(=O)CCC(=O)O[C@H]6CC[C@H]7[C@@H]8CCC9=CC(=O)CC[C@@H]9[C@H]8CC[C@]67C)c(OC)cc5N(C)[C@H]4[C@@](O)(C(=O)OC)[C@@H]1OC(C)=O)[C@@H]32 | 90.7% | 86.5% | 91.1% | 89.3% | 77.4% | 64.6% | 69.9% | 74.3% | 86% | 89.8%
21 | Cc1nnc2c(Cc3ccccc3)nc3ccccc3n12 | 91.3% | 84.9% | 100% | 108% | 100% | 82.4% | 107% | 97.9% | 98.6% | 113%
22 | N#CC(C(=O)/C(=N/NC(=O)c1ccccc1O)C(C#N)c1ccccc1)c1ccccc1 (stereo not given) | 55.5% | 70.5% | 68.4% | 30.8% | 24.3% | 40.4% | 67.9% | 20.1% | 85.9% | 105%
23 | Cc1cc2nc3c4cccc(O)c4n(CCN(C)C)c3nc2cc1C | 32.3% | 37% | 38% | 31.7% | 9.09% (active) | 55.1% | 31% | 20.4% | 40.4% | 59.7%
24 | CN1C(=O)NC(c2ccc3c(c2)OCO3)C=C1c1ccccc1 (stereo not given) | 96.3% | 103% | 92.4% | 91.3% | 97.6% | 93.9% | 80% | 91.1% | 83% | 107%
25 | COc1cc2nc(-c3ccc(C(F)(F)F)cc3)cc(OCCCN3CCOCC3)c2cc1OC | 56.5% | -10.5% (active) | 57.2% | 51.9% | 18.5% | 11.2% | 14.6% | 29% | 21.5% | 20%
26 | O=C(Cc1ccc(/C=C/C(=O)c2nccs2)cc1)Nc1ccccc1 | 97.3% | 100% | 100% | 103% | 103% | 91.3% | 78.5% | 88.8% | 93.8% | 122%
